The nature of assay [1]: qHTS assay for small molecules that induce genotoxicity in human embryonic kidney cells expressing luciferase-tagged ATAD5 (AID 651632). Note: nearly all actives have a fitted effect of over 15% in size. In short, it runs like this:
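Concentration-response screen for ATAD5 upregulation in HEK293T luciferase reporter cells; 16 hr treatment at 37C, then luminescence after 30 min with Amplite at room temperature.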
(Quantitative high-throughput screening tests each substance at several concentrations.)

Assay [2] can be described thus: qHTS assay for small molecule agonists of the p53 signaling pathway - cell viability (AID 651633; calls by dose curve; note: nearly all actives have a fitted effect of over 30% in size; note: potency is the fitted concentration of half-maximal effect). In short, it runs like this: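 p53RE-bla cells, seeded at 4,000 per well and rested 5 h at 37 C/5% CO2, received compounds in DMSO for 16 h at 37 C. CellTiter-Glo was then added, and luminescence was read after 30 min at room temperature to gauge cytotoxicity.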
A short description of assay [3]: qHTS assay for small molecules that induce genotoxicity in human embryonic kidney cells expressing luciferase-tagged ATAD5 - cell viability (AID 651634; calls by dose curve; note: nearly all actives have a fitted effect of over 25% in size; note: potency is the fitted concentration of half-maximal effect). In short, it runs like this: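 15.5 hr compound or vehicle exposure of HEK293T cells expressing luciferase-tagged ATAD5 at 37C; live-cell protease activity is read by fluorescence after 30 min of CellTiter-Fluor.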

Assay [4] in a line: qHTS assay for small molecule disruptors of the mitochondrial membrane potential - cell viability (AID 720634; calls by dose curve;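 note: human HepG2 liver cancer cells; series mostly up to about 83 µM; nearly all actives have a fitted effect of over 20% in size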). In short, it runs like this: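 In this qHTS format, HepG2 cells plated overnight were pinned with compound, incubated 1 hr, and assayed for ATP luminescence with CellTiter-Glo after m-MPI dye addition.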
Assay [5] is described as follows: qHTS assay to test for compound auto fluorescence at 590 nm (red) in HepG2 cells (AID 720674). In short, it runs like this: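 Compound auto-fluorescence is scored relative to Rose Bengal sodium, measured at 540/590 nm in live HepG2 cultures after 1 hr compound contact (37 C, 5% CO2).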
Assay [6] is described as follows: qHTS assay to test for compound auto fluorescence at 535 nm (green) in HepG2 cells (AID 720675).
The nature of assay [7]: qHTS assay to test for compound auto fluorescence at 460 nm (blue) in HEK293 cells (AID 720678). In short, it runs like this:
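Cells were seeded and left to adhere for 4-5 hr at 37C. Compounds were then pin-transferred. After an overnight incubation at 37C under 5% CO2, intrinsic fluorescence at 405/460 nm was measured and referenced to triamterene.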

Assay [8] can be described thus: qHTS assay to test for compound auto fluorescence at 590 nm (red) in HEK293 cells (AID 720679). In short, it runs like this:
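Each well held 2,000 HEK293 cells in medium containing 10% dialyzed FBS. Following 4-5 hr attachment at 37C, 23 nL test compound or DMSO was added; plates sat overnight, and red fluorescence (540/590nm) was recorded.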

Assay [9] in a line: qHTS assay to test for compound auto fluorescence at 535 nm (green) in HEK293 cells (AID 720680).
A short description of assay [10]: qHTS assay to test for compound auto fluorescence at 460 nm (blue) in HEK293 cell free culture (AID 720681). In short, it runs like this: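 Test compounds were pinned into cell-free culture medium (DMEM with 10% FBS) and fluorescence was read directly at Ex/Em 405/460 nm. Signals were expressed as fluorescence equivalents of triamterene, with DMSO vehicle as control.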

A short description of assay [11]: qHTS assay to test for compound auto fluorescence at 535 nm (green) in HEK293 cell free culture (AID 720682). In short, it runs like this: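 Compounds were pin-transferred into cell-free DMEM with 10% FBS, and green fluorescence was read at excitation 485 nm and emission 535 nm. Intensities were expressed as fluorescein-equivalent values.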
Assay [12] can be described thus: qHTS assay to test for compound auto fluorescence at 590 nm (red) in HEK293 cell free culture (AID 720683). In short, it runs like this: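 Tox21 10K library compounds were pinned into cell-free DMEM with 10% FBS and fluorescence was read at excitation 540 nm. Activity is expressed as Rose Bengal sodium equivalency.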
A short description of assay [13]: qHTS assay to test for compound auto fluorescence at 590 nm (red) in HepG2 cell free culture (AID 720684). In short, it runs like this: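 Ex 540 / Em 590 nm read of compound in cell-free MEM (10% FBS). Rose Bengal sodium reference.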
A short description of assay [14]: qHTS assay to test for compound auto fluorescence at 460 nm (blue) in HepG2 cell free culture (AID 720685). In short, it runs like this: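 Cell-free plates of MEM plus 10% FBS received 23 nL compound or DMSO vehicle; blue-channel (405/460 nm) intensity scored against triamterene as reference fluorophore.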
Assay [15] can be described thus: qHTS assay to test for compound auto fluorescence at 535 nm (green) in HepG2 cell free culture (AID 720686).
Assay [16] in a line: qHTS assay to test for compound auto fluorescence at 460 nm (blue) in HepG2 cells (AID 720687). In short, it runs like this: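 Cells (2,000/well in MEM with 10% FBS) attached overnight at 37 C, then were exposed to compound or DMSO for 1 hr at 37 C, 5% CO2. Fluorescence read at Ex/Em 405/460 nm, expressed as triamterene-equivalent signal.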
Assay [17] deals with Glucocorticoid receptor (Homo sapiens) (UniProt P04150). In words: qHTS assay to identify small molecule antagonists of the glucocorticoid receptor (GR) signaling pathway (AID 720692; active = well fitted inhibition curve with a large enough effect in the signal ratio in the repeat runs, not every such curve was filed as active; the % refers to the signal ratio). In short, it runs like this: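 Tox21 10K library screened in concentration-response for blockade of dexamethasone (5 nM final)-induced GRE-bla reporter activity in HeLa cells; 18 h treatment, fluorescence read.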

The nature of assay [18]: qHTS assay for small molecule disruptors of the mitochondrial membrane potential (AID 720635). Note: potency is the fitted concentration of half-maximal effect. In short, it runs like this:
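HepG2 cells (2,000/well) attached overnight at 37C, then took compound for 1 hr at 37C, 5% CO2. Mito-MPS dye was added for 30 min; fluorescence was read at 490/535 nm (monomers) and 540/590 nm (aggregates).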

Assay [19] has as its target Glucocorticoid receptor (Homo sapiens) (UniProt P04150). In words: qHTS assay to identify small molecule agonists of the glucocorticoid receptor (GR) signaling pathway (AID 720691; active = well fitted activation curve with a large enough effect in the signal ratio in the repeat runs, not every such curve was filed as active; the % refers to the signal ratio). In short, it runs like this: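 Measures GR pathway activation through a GRE-beta-lactamase reporter stably integrated in HeLa cells, with 18 h compound treatment at 37 C and fluorescence detection using a FRET substrate.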

Values joined by “and” are separate entries in the source; they are usually repeats but may differ in a detail not shown here. Equal values may be shown once. Unmarked numbers belong to inactive results. Results filed as inconclusive are left out. Active and inactive are the calls of the source. Unless noted, calls come from the whole dose curve; as a rule, active = well fitted curve in the direction sought with a large enough effect in the repeat runs; inconclusive = weak or mixed curves; inactive = no such curve, though single readings can be large; an effect the other way counts as inactive or inconclusive.

Glucocorticoid receptor (Homo sapiens), sequence (P04150 whole entry, looked up): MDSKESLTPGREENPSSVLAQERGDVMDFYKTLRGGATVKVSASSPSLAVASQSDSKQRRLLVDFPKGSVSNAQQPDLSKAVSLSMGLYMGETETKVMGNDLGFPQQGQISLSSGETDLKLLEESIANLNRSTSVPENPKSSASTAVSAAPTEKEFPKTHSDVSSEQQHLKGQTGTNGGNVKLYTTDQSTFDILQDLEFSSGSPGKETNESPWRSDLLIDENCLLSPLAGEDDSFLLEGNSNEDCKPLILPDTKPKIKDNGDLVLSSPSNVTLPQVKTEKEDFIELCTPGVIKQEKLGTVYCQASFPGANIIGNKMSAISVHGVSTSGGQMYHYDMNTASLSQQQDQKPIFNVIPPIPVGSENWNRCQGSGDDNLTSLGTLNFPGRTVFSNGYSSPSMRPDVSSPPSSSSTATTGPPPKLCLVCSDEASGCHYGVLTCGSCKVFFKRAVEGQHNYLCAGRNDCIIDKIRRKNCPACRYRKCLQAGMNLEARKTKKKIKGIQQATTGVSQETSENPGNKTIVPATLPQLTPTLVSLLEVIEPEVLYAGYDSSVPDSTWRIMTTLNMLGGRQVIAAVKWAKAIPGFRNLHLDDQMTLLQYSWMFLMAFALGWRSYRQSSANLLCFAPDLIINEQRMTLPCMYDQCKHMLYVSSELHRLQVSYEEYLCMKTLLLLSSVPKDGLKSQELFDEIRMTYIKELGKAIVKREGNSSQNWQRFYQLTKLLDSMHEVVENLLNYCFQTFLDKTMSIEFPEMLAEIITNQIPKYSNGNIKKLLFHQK

For the compound `C=C(C#N)CCC#N`, the Potency result in assay [1], in assay [2], in assay [3], in [4] and in assay [17] was “inactive” throughout. Further, the outcome in assay [5], in assay [6], in assay [7], in [8], in assay [9] and in [10] was inactive. Besides, the call in assay [11], in assay [12], in [13], in [14], in [15] and in assay [16] was inactive.

On to `O=C(N[C@H](c1ccccc1)[C@@H]1CN2CCC1CC2)c1c(Cl)ccc(C(F)(F)F)c1Cl`, for which the Potency result in [1], in assay [2], in assay [3] and in assay [17] was “inactive” throughout. For the same compound, the Potency in assay [18] is 43.9 µM (active). Moreover, the compound was called inactive in assay [5], in assay [6], in assay [7], in [8], in assay [9] and in [10]. In addition, the compound was called inactive in assay [11], in [12], in assay [13], in assay [14], in [15] and in assay [16]. In assay [19], the outcome was inactive.

For the compound `CCc1ccc(C(=O)NN(C(=O)c2cc(C)cc(C)c2)C(C)(C)C)cc1`, the Potency entry in assay [1] and in assay [2] was “inactive” each time. Also, the Potency in [3] was 486 nM (active). Also, the compound was called inactive in [5], in [6], in [7], in assay [8], in assay [9] and in assay [10]. The compound was called inactive in assay [11], in assay [12], in assay [13], in assay [14], in assay [15] and in [16]. Also, the compound was called inactive in [19].

For `O=[N+]([O-])c1ccc(F)c([N+](=O)[O-])c1`, the Potency result in assay [1] and in [2] was “inactive” each time. Also, in assay [3], the Potency was 10.6 µM (active) and 27.6 µM (active). For the same compound, the outcome in [5], in [6], in assay [7], in [8], in assay [9] and in [10] was inactive. Moreover, the outcome in assay [11], in [12], in [13], in assay [14], in assay [15] and in assay [16] was inactive.

Take `O=S1OC[C@@H]2[C@H](CO1)[C@]1(Cl)C(Cl)=C(Cl)[C@@]2(Cl)C1(Cl)Cl` (stereo partly specified): the Potency result in assay [1] and in assay [3] was “inactive” in each case. For the same compound, the Potency in assay [2] was 61.1 µM (active). Further, the outcome in assay [5], in assay [6], in assay [7], in assay [8], in [9] and in [10] was inactive. Further, the result in assay [11], in assay [12], in assay [13], in assay [14], in [15] and in assay [16] was inactive.

Take `Oc1ccc(Cl)c(Cl)c1Cl`: the Potency entry in [1], in assay [2], in [3], in assay [4] and in [17] was “inactive” throughout. Moreover, the compound was classed as inactive in assay [5], in [6], in [7], in assay [8], in [9] and in assay [10]. Besides, the compound was called inactive in assay [11], in assay [12], in assay [13], in assay [14], in assay [15] and in [16]. Further, the compound was called inactive in assay [19].

`CC(O)(CS(=O)(=O)c1ccc(F)cc1)C(=O)Nc1ccc(C#N)c(C(F)(F)F)c1` (stereo unspecified): the Potency entry in assay [1], in assay [2], in assay [3] and in assay [17] was “inactive” throughout. The result in assay [5], in assay [6], in assay [7], in assay [8], in assay [9] and in assay [10] was inactive. The compound was called inactive in [11], in [12], in assay [13], in [14], in [15] and in [16]. In addition, the compound was classed as inactive in assay [19].

As for `CCOP(=S)(OCC)Oc1cc(Cl)c(Br)cc1Cl`, the Potency entry in [1], in assay [2] and in assay [3] was “inactive” throughout. Moreover, the call in assay [5], in assay [6], in assay [7], in assay [8], in assay [9] and in assay [10] was inactive. Moreover, the result in [11], in assay [12], in assay [13], in assay [14], in assay [15] and in assay [16] was inactive.
